For some assays here: Entries with a potency or affinity are not part of this list.
Columns and labels:
Design in all cases: scale not given: direction of the effect not stated beside the values
[1] = target: Protein translocase subunit SecA (Escherichia coli (strain K12)) (UniProt P10408); experiment: Assay to Identify E. coli SecA ATPase Inhibitors; type: functional; conditions: 30 µM
[2] = target: T1, Ubiquitin-activating enzyme e1, putative (Leishmania donovani (strain BPK282A1)) (UniProt E9BSI1); experiment: Leishmania donovani Ubiquitin Activating Enzyme (LdE1); type: functional; conditions: 30 µM
T1 sequence (whole entry): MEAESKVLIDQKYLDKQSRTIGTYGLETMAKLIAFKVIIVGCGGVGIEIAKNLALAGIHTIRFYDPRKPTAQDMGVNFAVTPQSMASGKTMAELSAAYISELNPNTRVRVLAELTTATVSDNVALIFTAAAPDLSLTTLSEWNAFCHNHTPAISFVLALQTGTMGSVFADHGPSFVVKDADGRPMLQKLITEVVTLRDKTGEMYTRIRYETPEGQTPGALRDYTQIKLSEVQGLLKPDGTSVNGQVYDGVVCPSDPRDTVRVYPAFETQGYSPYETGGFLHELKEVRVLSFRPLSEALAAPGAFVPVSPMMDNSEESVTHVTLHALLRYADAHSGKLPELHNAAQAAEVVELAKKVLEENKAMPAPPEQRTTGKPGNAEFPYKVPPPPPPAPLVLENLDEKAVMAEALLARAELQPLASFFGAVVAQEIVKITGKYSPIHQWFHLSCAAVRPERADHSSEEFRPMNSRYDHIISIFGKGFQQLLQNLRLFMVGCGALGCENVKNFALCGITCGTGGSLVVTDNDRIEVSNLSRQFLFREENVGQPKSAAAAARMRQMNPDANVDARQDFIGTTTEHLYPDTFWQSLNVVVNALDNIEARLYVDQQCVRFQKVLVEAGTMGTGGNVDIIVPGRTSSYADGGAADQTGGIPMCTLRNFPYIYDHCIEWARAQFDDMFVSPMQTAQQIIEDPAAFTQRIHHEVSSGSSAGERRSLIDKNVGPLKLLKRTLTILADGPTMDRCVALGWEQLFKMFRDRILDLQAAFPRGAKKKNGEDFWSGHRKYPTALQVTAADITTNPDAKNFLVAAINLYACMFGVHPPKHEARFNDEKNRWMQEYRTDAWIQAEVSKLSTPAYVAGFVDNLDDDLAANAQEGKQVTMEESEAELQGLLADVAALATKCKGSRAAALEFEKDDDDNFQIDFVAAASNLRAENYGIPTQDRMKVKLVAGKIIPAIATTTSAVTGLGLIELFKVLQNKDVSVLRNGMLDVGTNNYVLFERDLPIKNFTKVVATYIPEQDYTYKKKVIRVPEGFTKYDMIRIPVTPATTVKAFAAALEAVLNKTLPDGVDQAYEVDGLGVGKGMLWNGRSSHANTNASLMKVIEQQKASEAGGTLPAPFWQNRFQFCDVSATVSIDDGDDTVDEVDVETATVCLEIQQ

[3] = target: AMP-activated protein kinase, AMPK (Homo sapiens) (UniProt P54646+O43741+P54619+Q9UGJ0+Q9Y478+Q13131+Q9UGI9); experiment: AMP-dependent Kinase enzyme assay. An in vitro enzyme assay that detects ADP turnover that is directly proportional to AMPK activity. This uses naive AMPK that is activated during the assay with MK-8722; type: functional; conditions: 30 µM
[4] = target: Sialic acid-binding Ig-like lectin 9 (Homo sapiens) (UniProt Q9Y336); experiment: Hs-Siglec9 ALPHAscreen SOP 20170721; conditions: 10 µM
Chain of Sialic acid-binding Ig-like lectin 9 (Homo sapiens) (Q9Y336 whole entry): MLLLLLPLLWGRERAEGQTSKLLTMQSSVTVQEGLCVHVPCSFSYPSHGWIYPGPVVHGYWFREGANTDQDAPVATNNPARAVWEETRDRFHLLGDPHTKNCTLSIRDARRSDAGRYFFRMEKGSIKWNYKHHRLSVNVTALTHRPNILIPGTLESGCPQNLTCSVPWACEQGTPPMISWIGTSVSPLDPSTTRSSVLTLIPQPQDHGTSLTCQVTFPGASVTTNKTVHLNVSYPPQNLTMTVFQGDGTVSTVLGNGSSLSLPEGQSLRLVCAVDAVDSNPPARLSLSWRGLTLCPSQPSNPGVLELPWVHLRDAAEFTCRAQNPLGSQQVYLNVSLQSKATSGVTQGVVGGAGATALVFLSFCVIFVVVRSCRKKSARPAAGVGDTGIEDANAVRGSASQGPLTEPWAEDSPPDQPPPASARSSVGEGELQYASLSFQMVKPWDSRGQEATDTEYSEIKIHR

Trypanosoma cruzi = experiment: Trypanosoma cruzi phosphomannomutase and mannose-1-phosphate guanylyltransferase assay; type: functional; conditions: 10 µM
[5] = target: T2, Arginase-2, mitochondrial (Homo sapiens) (UniProt P78540); experiment: in vitro enzyme assay to detect the production of urea directly proportional to the activity of Arginase II; type: functional; conditions: 33.3 µM; further: in the data most compounds retested in dose-response had high values
T2 sequence (whole entry): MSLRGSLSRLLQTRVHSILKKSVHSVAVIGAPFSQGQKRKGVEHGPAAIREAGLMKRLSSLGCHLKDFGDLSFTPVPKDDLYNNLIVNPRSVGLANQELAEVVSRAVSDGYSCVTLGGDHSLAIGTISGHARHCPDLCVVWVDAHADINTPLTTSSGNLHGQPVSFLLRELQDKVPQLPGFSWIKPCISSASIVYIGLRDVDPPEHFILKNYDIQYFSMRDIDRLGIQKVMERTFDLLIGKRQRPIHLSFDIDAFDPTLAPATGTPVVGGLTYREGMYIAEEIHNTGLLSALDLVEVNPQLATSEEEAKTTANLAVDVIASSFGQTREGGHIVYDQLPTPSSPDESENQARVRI

[6] = target: T3, Proteasome subunit beta (Trypanosoma cruzi) (UniProt O96673); experiment: Trypanosoma cruzi proteasome chymotrypsin-like activity (TcProtChymo) assay.; further: in the data most compounds retested in dose-response had high values; type: functional; conditions: 9.37 µM
T3 sequence (whole entry): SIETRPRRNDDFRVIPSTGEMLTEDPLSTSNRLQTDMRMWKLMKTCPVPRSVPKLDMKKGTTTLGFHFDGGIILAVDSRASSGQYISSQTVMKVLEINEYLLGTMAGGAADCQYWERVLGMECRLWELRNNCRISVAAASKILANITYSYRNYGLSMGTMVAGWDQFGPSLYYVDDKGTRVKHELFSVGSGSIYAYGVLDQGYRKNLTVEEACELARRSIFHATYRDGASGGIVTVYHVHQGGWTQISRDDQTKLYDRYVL

Homo sapiens = species on record: Homo sapiens; experiment: To identify inhibition of the IFN signalling (Jak-Stat) pathway via expression of an eGFP reporter gene under the control of an IFN-stimulated response element (ISRE) containing MxA promoter.; type: functional; conditions: 30 µM
[7] = target: T4, Tyrosyl-tRNA synthetase, putative (Trypanosoma cruzi (strain CL Brener)) (UniProt Q4DSP6); experiment: Trypanosoma cruzi tyrosyl tRNA synthetase (TcYRS) _High Tyrosine SOP; type: functional; conditions: 30 µM; further: in the data most compounds retested in dose-response had high values
T4 sequence (whole entry): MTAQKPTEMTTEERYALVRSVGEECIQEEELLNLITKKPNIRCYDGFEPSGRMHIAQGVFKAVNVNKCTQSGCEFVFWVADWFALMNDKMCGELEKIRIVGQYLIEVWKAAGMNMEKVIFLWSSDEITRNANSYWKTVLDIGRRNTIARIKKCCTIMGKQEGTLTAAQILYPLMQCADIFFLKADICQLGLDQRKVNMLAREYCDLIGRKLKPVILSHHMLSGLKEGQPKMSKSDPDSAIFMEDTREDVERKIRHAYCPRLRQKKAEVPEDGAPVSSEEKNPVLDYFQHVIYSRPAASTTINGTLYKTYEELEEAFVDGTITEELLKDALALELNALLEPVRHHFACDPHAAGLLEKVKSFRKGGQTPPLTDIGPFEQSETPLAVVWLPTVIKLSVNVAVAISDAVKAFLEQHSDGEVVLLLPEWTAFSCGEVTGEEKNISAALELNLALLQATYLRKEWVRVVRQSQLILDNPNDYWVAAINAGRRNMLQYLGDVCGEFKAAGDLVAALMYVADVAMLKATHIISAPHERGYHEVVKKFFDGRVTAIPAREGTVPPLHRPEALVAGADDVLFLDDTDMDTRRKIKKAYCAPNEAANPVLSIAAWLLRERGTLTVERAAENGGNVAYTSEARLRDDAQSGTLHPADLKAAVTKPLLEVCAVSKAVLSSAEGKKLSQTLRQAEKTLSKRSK

[8] = target: T4, Tyrosyl-tRNA synthetase, putative (Trypanosoma cruzi (strain CL Brener)); experiment: Trypanosoma cruzi tyrosyl tRNA synthetase (TcYRS) SOP; type: functional; conditions: 30 µM
[9] = target: Chromo domain-containing protein 1 (Saccharomyces cerevisiae (strain ATCC 204508 / S288c) (Baker's yeast)) (UniProt P32657); experiment: ScCHD-1 Enzyme Inhibition Assay; type: functional; conditions: 30 µM; further: in the data most compounds retested in dose-response had high values
Chain of Chromo domain-containing protein 1 (Saccharomyces cerevisiae (strain ATCC 204508 / S288c) (Baker's yeast)) (P32657 whole entry, the tested form may be a part): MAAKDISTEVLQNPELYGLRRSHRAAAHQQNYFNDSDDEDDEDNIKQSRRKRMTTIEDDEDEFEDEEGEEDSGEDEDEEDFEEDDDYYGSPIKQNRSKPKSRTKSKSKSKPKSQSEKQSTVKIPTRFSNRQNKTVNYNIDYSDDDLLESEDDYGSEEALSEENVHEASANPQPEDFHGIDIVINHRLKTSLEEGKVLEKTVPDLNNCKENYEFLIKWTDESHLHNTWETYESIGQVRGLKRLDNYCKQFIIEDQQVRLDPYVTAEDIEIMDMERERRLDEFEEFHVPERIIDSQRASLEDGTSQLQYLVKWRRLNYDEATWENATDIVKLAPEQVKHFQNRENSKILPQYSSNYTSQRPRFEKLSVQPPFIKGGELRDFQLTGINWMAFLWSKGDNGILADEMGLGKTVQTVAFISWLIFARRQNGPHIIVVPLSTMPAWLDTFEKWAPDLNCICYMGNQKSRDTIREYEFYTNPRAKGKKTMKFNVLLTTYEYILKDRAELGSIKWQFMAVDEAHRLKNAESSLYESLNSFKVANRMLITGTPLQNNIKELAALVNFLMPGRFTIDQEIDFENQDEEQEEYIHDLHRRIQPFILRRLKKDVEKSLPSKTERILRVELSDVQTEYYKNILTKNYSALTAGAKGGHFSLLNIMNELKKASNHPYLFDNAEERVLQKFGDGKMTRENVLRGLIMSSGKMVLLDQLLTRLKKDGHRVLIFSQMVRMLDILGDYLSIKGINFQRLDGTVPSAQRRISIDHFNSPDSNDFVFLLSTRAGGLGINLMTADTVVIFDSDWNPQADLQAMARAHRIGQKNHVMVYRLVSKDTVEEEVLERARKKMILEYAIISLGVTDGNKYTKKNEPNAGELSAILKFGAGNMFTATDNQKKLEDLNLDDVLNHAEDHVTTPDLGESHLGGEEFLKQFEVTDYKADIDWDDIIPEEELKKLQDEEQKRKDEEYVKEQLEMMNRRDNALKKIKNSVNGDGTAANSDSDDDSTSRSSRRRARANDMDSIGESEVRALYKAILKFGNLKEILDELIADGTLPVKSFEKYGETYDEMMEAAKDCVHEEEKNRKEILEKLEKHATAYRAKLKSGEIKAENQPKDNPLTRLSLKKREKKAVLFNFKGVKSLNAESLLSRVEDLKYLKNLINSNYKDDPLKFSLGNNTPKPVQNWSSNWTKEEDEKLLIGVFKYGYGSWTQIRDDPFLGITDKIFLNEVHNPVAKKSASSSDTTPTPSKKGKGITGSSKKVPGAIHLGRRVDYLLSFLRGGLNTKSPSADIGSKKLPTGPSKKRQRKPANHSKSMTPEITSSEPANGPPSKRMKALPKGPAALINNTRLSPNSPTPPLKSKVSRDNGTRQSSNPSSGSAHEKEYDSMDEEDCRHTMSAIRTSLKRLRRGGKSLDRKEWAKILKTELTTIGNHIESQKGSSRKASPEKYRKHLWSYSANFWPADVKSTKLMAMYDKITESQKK

Chain of Protein translocase subunit SecA (Escherichia coli (strain K12)) (P10408 whole entry): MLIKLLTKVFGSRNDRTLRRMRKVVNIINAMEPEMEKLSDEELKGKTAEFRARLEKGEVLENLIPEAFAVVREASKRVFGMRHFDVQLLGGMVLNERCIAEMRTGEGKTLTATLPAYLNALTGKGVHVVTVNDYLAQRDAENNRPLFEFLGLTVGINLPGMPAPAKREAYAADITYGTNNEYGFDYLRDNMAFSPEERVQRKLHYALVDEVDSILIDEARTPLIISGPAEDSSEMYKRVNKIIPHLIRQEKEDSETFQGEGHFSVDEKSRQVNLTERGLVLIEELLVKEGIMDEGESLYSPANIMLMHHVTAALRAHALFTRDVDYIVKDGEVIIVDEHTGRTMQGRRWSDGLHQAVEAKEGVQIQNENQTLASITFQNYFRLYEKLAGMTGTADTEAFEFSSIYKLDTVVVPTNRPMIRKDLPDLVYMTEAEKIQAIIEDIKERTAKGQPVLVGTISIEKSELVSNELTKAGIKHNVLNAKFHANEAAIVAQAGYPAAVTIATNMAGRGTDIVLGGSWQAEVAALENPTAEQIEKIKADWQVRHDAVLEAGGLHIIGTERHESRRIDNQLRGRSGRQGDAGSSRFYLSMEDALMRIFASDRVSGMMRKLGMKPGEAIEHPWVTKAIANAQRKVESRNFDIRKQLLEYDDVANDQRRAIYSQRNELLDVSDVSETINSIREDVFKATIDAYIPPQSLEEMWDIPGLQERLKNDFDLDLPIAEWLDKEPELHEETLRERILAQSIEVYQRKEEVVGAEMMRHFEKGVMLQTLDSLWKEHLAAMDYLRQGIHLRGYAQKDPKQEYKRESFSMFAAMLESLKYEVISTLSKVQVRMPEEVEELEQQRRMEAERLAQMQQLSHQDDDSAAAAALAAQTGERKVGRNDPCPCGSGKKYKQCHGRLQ

Structure (SMILES) | Percent Effect [1] [%] | Percent Effect [2] [%] | Percent Effect [3] [%] | Percent Effect [4] [%] | Percent Effect (Trypanosoma cruzi) [%] | Percent Effect [5] [%] | Percent Effect [6] [%] | Percent Effect (Homo sapiens) [%] | Percent Effect [7] [%] | Percent Effect [8] [%] | Percent Effect [9] [%]
CC(Oc1ccccc1C(F)(F)F)C(=O)NCCC(=O)N(C)C (configuration not stated) | -4.14 | 8.11 | -2.52 | 6.01 | 2.93 | 26.2 | 3.47 | -11.3 | 4.95 | 13.4 | -4
O=C(CC1CC1)N1CC[C@H]2[C@@H]1CCC(=O)N2c1cccnc1 | 3.01 | 10.8 | 7.09 | -6.56 | -4.79 | 4.14 | 22.9 | 2.55 | 1.08 | 12.8 | -1.6
CC(Cn1ccnc1)NC(=O)C1(c2ccc(F)cc2)CC1 (configuration not stated) | -2.91 | 17.7 | -3.38 | -4.39 | 2.93 | -3.42 | 4.83 | -2.07 | 1.48 | 16.5 | -3.1
CCn1c(CN2CCCN(C(=O)OC)CC2)nc2c(F)cccc21 | -2.85 | 15.8 | -5.17 | 7.02 | -3.95 | 8.81 | 9.69 | -5.04 | 6.37 | 12.2 | -4.43
COc1cc(NC(=O)c2ccccc2F)c(C(=O)N(C)C)cc1OC | 1.19 | 5.2 | 0.986 | 2.38 | -7.96 | -8.28 | 18.8 | -4.11 | 3.23 | 11.1 | -2.46
COc1ccc(CCNC(=O)NC2CCCC2)cc1OC | 0.159 | 8.11 | -0.309 | 3.69 | -1.16 | 3.33 | 13.3 | 6.13 | 5.82 | 9.76 | -3.01
Cn1ncc2c(=O)[nH]c(CN(Cc3cccc(F)c3)C3CC3)nc21 | -4.78 | 15.6 | 1.73 | -0.0963 | 8.05 | 3.92 | 16.1 | -5.95 | 8.74 | 24.4 | -7.35
O=C(c1ccc[nH]1)N1CCN(CC2CCOc3ccccc3C2)CC1 (configuration not stated) | -7.81 | 1.39 | -3.67 | 14.8 | 1.07 | -1.77 | 4.04 | -2.27 | 3.16 | -7.69 | -1
CC(C)Nc1nc(N2CCCC2)nc2c1CN(C(C)C)CC2 | 1.43 | -2.67 | -5.03 | 21.2 | 4.63 | -29.6 | 14.7 | -15.2 | 5.21 | -2.5 | -5.55
O=C(NCc1cccs1)[C@H]1CC[C@@H]2[C@@H](CCN2c2ncccn2)O1 | -2.42 | 5.41 | -0.805 | -3.31 | 6.45 | -0.833 | 18.9 | 18.7 | 8.91 | 18.3 | -3.92
CN(Cc1ccco1)C[C@H]1OC[C@@H]2CCN(Cc3nccs3)C[C@@H]21 | -6.74 | 16 | -3.04 | -3.48 | 5.41 | -45 | 16.1 | 7.21 | 2.08 | 10 | -6.67
CC(=O)N(C)c1nc(CN2CCCCC2Cn2cncn2)cs1 (configuration not stated) | -8.24 | 7.79 | -1 | 0.729 | -5.99 | -1.42 | 7.43 | 27.8 | 5.83 | 7.32 | -6.12
O=S(=O)(Nc1cnn(C2CCOCC2)c1)c1c(F)cccc1F | 1.19 | -2.6 | -13.6 | 5.79 | -2.66 | -1.94 | 10.4 | 5.2 | 2.12 | 1.28 | -4.35
CCS(=O)(=O)c1ccccc1C(=O)NCc1ccnc(N(C)C)c1 | -2.2 | 28.6 | -10.1 | 2.33 | 2.62 | 4.27 | 14 | 4.01 | 9.71 | 24.4 | -10.5
CC(C)c1cc(NC(=O)CN2CCCC2Cn2cccn2)on1 (configuration not stated) | -5.87 | 5.26 | -3.45 | -1.04 | -1.59 | 3.24 | -0.761 | 15.3 | 7.39 | 6.17 | 9.14
Cc1ccsc1C(=O)N1CC(C(=O)N2CCOCC2)C2(CCOCC2)C1 (configuration not stated) | -7 | 2.6 | 117 | -9.65 | -8.38 | 0.645 | 13.1 | 0.0644 | -4.23 | -8.97 | -5.38
CCS(=O)(=O)N1CCc2c(CN(C)Cc3ccco3)cncc2C1 | -1.78 | -2.67 | 2.28 | 4.22 | -3.86 | -1.61 | 11.3 | -0.516 | -2.08 | 5 | -3.58
COc1ccc(NC(=O)NC(C)c2nc[nH]n2)cc1 (configuration not stated) | -1.78 | 8.11 | -0.122 | 9.35 | 3.03 | 19.6 | 17.9 | -13.4 | 0 | 11.1 | -3.04
Cc1nc(CN2CCCC(NCCOCC(F)(F)F)C2)no1 (configuration not stated) | -6.82 | 7.59 | -4.02 | 0.79 | 4.44 | -1.52 | 4.18 | -2.76 | 4.43 | 8.86 | -5.18
N#Cc1cccc(SCCS(N)(=O)=O)c1 | -3.48 | 1.39 | -2.94 | 14.2 | 5.15 | -9.27 | 15.3 | 7.55 | 0 | 5.13 | -3.3
O=C(CCC1CCCO1)NS(=O)(=O)c1ccc(Cl)cc1 (configuration not stated) | -3.22 | 18.9 | -10.2 | 0.394 | -4.81 | -2 | 17.5 | 16.7 | 8.37 | 18.5 | -1.63
CC(=O)N1CCCC1C(=O)NCCOc1cc(C)cc(C)c1 (configuration not stated) | -7.33 | 7.79 | -4.76 | 10.6 | 3.37 | -5.34 | -7.43 | -4.36 | 6.8 | 12.2 | -4.02

Reference: ChEMBL document CHEMBL3988442, “University of Dundee, Small-Polar-MMV Screening Library” (2021)
